33 compounds from PubChem BioAssay AID624047 (National Center for Advancing Translational Sciences (NCATS), 2012) can be followed below.

Activity calls are given as the source filed them. The call rests on the fitted dose curve; in most records, active means well fitted inhibition curve with a large enough effect; inactive means flat fitted curve, though single readings scatter.

Chain of Dual specificity protein kinase CLK1 (Homo sapiens) (P49759 whole entry, looked up, canonical isoform): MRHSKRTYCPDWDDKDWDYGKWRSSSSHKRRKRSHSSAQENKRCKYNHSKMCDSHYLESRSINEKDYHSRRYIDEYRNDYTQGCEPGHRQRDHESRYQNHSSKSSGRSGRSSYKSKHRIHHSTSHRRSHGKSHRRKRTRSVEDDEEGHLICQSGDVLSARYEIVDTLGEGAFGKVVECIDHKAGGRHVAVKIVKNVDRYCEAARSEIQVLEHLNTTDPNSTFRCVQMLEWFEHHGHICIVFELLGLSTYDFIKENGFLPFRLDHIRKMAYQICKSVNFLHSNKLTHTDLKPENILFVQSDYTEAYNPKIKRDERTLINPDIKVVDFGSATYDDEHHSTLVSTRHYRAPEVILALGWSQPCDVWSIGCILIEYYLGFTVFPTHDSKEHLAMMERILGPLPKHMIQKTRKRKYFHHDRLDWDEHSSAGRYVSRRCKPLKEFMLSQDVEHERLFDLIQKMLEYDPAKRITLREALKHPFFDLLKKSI

The target of the experiment is Dual specificity protein kinase CLK1 (Homo sapiens) (UniProt P49759). Briefly: Reaction Biology data for inhibitors of CLK1: Probe SAR. The following applies: Reaction Biology CLK1 kinase assay, 10 uM ATP; series mostly up to 10 µM. The text has this:
Alternative splicing of pre-mRNAs plays a major role in the regulation of eukaryotic gene expression. Alternative splicing is now thought to be one of the primary reasons for the complexity of higher organisms leading to an average of three protein isoforms per gene. Aberrant splicing can lead to a number of diseases and is known to play a role in rare genetic diseases such as progeria syndrome. Hutchinson-Gilford Progeria Syndrome (HGPS) is a pediatric premature aging disease caused by a spontaneous mutation in the lamin A/C (LMNA) gene due to a single point mutation in the lamin A gene effecting 1 in 4 million people. To identify both specific splicing modulators of the lamin A gene as well as general splicing modulators, a cell-based HTS assay was developed using a minigene reporter system (AIDs, 1459 & 1487). […] This AID summarizes the characterization of lead compounds in Clk1. NIH Molecular Libraries Probe Production Centers Network [MLPCN] NIH Chemical Genomics Center [NCGC] MLPCN Grant: MH084827 Assay Submitter (PI): Tom Misteli
Compound IC50s were determined at Reaction Biology (http://www.reactionbiology.com) with ten concentration points starting at 10 uM in the assay using a 3-fold dilution series. The control compound staurosporine was also tested in the 10-dose IC50 mode with the same 3-fold serial dilution, again starting at 10 uM. All kinase reactions were performed using 10 uM ATP in the assay. 100% activity was taken from kinase reactions with DMSO alone (the vehicle used for compound stock solutions).
Turning to `COc1cccc(-c2ccnc(NCc3ccc(Cl)cc3)n2)c1`, the Potency entry was “inactive”.

For the compound `c1nc(NCC2CCCO2)c2cc(-c3ccc4c(c3)OCO4)ccc2n1` (stereo not drawn), the Potency was 52.8 nM (active).

On to `Clc1ccc(CNc2nccc(-c3ccc4c(c3)OCCO4)n2)cc1Cl`, for which the Potency is 15.8 nM (active).

Regarding `Clc1ccc(CNc2ccnc(-c3ccc4c(c3)OCO4)n2)cc1Cl`, the Potency result was “inactive”.

With `Clc1cc(Cl)cc(CNc2ncncc2-c2ccc3c(c2)OCO3)c1`, the Potency was 68.4 nM (active).

On to `Cc1nc(CN(C)c2ncnc3ccc(-c4ccc5[nH]ncc5c4)cc23)cs1`, for which the Potency is 47.5 nM (active).

Consider `O=[N+]([O-])c1cc(Nc2nccc(-c3ccc4c(c3)OCO4)n2)cc(C(F)(F)F)c1`, for which the Potency is 32.3 nM (active).

Regarding `c1cncc(CNc2ncncc2-c2ccc3c(c2)OCO3)c1`, the Potency is 4800 nM (active).

With `Brc1ccc(CNc2nccc(-c3ccc4c(c3)OCO4)n2)cc1Br`, the Potency was 24.1 nM (active).

With `Cc1nc(CNc2ncnc3ccc(-c4ccc5c(c4)OCO5)cc23)cs1`, the Potency is 30.4 nM (active).

Consider `Clc1cc(Cl)cc(CNc2nccc(-c3ccc4c(c3)OCO4)n2)c1`, for which the Potency was 1.9 nM (active).

Consider `Clc1ccc(CNc2ccnc(-c3ccc4[nH]ncc4c3)n2)cc1Cl`, for which the Potency is 1780 nM (active).

On to `Clc1ccc(CNc2nccc(-c3ccc4[nH]ncc4c3)n2)cc1Cl`, for which the Potency is 41.5 nM (active).

In the case of `c1cncc(CNc2ccnc(-c3ccc4[nH]ncc4c3)n2)c1`, the Potency is 964 nM (active).

For the compound `c1cncc(CNc2ccnc(-c3ccc4cn[nH]c4c3)n2)c1`, the Potency was 1600 nM (active).

Consider `FC(F)(F)c1cc(Br)cc(Nc2nccc(-c3ccc4c(c3)OCO4)n2)c1`, for which the Potency is 102 nM (active).

Consider `Cc1c(-c2ccnc(NCc3ccc(Cl)cc3)n2)sc(=O)n1C`, for which the Potency was 74.8 nM (active).

Turning to `c1cncc(CNc2nccc(-c3ccc4c(c3)OCO4)n2)c1`, the Potency was 11.3 nM (active).

`Clc1ccc(Nc2nccc(-c3ccc4c(c3)OCO4)n2)cc1`: the Potency was 1260 nM (active).

Take `FC(F)(F)c1cccc(Nc2nccc(-c3ccc4c(c3)OCO4)n2)c1`: the Potency is 33.6 nM (active).

`Clc1ccc(CNc2nccc(-c3ccc4c(c3)OCO4)n2)cc1Cl`: the Potency was 8.3 nM (active).

With `Clc1ccc(CNc2ncncc2-c2ccc3c(c2)OCO3)cc1Cl`, the Potency is 626 nM (active).

As to `c1cncc(CNc2nccc(-c3ccc4[nH]ncc4c3)n2)c1`, the Potency is 72.8 nM (active).

With `COc1ccc(-c2ccnc(NCc3ccc(Cl)c(Cl)c3)n2)cc1OC`, the Potency entry is “inactive”.

`COc1ccc(-c2ccnc(NCc3ccc(Cl)cc3)n2)cc1`: the Potency was 277 nM (active).

On to `COc1cccc(-c2ccnc(NCc3ccc(Cl)c(Cl)c3)n2)c1`, for which the Potency was 5460 nM (active).

Turning to `Brc1cc(Br)cc(CNc2nccc(-c3ccc4c(c3)OCO4)n2)c1`, the Potency is 13 nM (active).

Take `Clc1ccc(CNc2ncncc2-c2ccc3c(c2)OCO3)cc1`: the Potency is 2370 nM (active).

In the case of `c1cc(-c2ccc3c(c2)OCO3)nc(Nc2ccc3c(c2)OCO3)n1`, the Potency was 180 nM (active).

Turning to `Cc1nc(CN(C)c2ncnc3ccc(-c4ccc5c(c4)OCO5)cc23)cs1`, the Potency was 9.3 nM (active).

Take `Clc1ccc(CNc2nccc(-c3ccc4cn[nH]c4c3)n2)cc1Cl`: the Potency was 183 nM (active).

Take `COc1ccc(-c2ccnc(NCc3ccc(Cl)c(Cl)c3)n2)cc1`: the Potency is 76.5 nM (active).

Turning to `Cc1c(-c2ccnc(NCc3cccnc3)n2)sc(=O)n1C`, the Potency is 44.9 nM (active).
